SARS PLpro yeast: qHTS of Yeast-based Assay for SARS-CoV PLP; AID 485353, 2010; S. cerevisiae expressing SARS-CoV PLpro, growth rescue; Potency, µM (series often up to 32.9 µM), inactives show at the highest dose activity, positive = growth rescue, actives largely listed as activators; hit rate 0.19% among 330,000; further: 0% is about no effect; nearly all actives have a fitted effect of over 55% in size
Pf growth 48h: Primary qHTS for delayed death inhibitors of the malarial parasite plastid, 48 hour incubation. P. falciparum luciferase growth in erythrocytes, 48 h. Potency, µM (highest dose often 28.7 µM), without a hit: at the highest dose activity change, negative = inhibition, hits mostly inhibitors. hit rate 5.9% among 310,000. AID 504832, 2011; active means well fitted inhibition curve with a large enough effect; inconclusive means small, poorly fitted or top-dose-only effect, or another doubt; inactive means no such curve, though single readings can be large or run the other way; further: on the % scale 0 is the no-effect control and ±100 the full control effect
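Luciferase-expressing P. falciparum in infected erythrocytes (2% hematocrit, 0.1% parasitemia final) in RPMI 1640/0.5% Albumax were exposed to compound for 48 hours at 37 C, 5% CO2; growth read as luminescence.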
NS1 inh: qHTS Assay for Inhibitors of Influenza NS1 Protein Function. AID 2326, 2010. Potency, µM (top dose mostly 46.1 µM), for the others: top-dose activity, positive = more growth. hit rate 0.4% among 270,000; further: actives are rising curves; nearly all actives have a fitted effect of over 50% in size
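OD600 was taken as the measure of yeast growth restored by compound in an NS1-expressing S. cerevisiae strain. Cells had been washed out of glucose medium and diluted 1:100 into galactose -URA medium, pH 6.0.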
Pf growth 96h: Primary qHTS for delayed death inhibitors of the malarial parasite plastid, 96 hour incubation. P. falciparum luciferase reporter growth, 96 h. Potency, µM (series often up to 28.7 µM), inactives show top-dose activity change, negative = inhibition, actives largely listed as inhibitors. hit rate 6.9% among 320,000. AID 504834, 2011; active means well fitted inhibition curve with a large enough effect; inconclusive means small, poorly fitted or top-dose-only effect, or another doubt; inactive means no such curve, though single readings can be large or run the other way; further: on the % scale 0 is the no-effect control and ±100 the full control effect
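Two-generation exposure (96 h) targets delayed-death phenotype. Reporter parasites carrying integrated firefly luciferase, in red cells at 2% hematocrit and 0.05% parasitemia final, kept at 37 C, 5% CO2; luminescence loss indicates inhibition.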
RE007 growth inh: qHTS Assay for Inhibitors of the HIV-1 protein Vpr; hit rate 0.21% among 360,000; S. pombe RE007 Vpr strain, BacTiter-Glo ATP luminescence, 24 h; Potency, µM (doses to about 92.2 µM), for the others: at the highest dose activity change, negative = less growth, most hits filed as inhibitors; AID 651644, 2012; active means well fitted falling curve with a large enough effect; inconclusive means small, poorly fitted or top-dose-only effect; inactive means no such curve, though single readings can be large or run the other way; further: on the % scale 0 is the no-effect control and ±100 the full control effect; nearly all actives have a fitted effect of over 50% in size
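Fission yeast strain RE007, carrying one chromosomally integrated HIV-1 vpr copy, was seeded at OD 0.01 in PMG+AL medium with 23 nL pinned compound. After 24 h at 30 °C and 99% humidity, viability was read by BacTiter-Glo luminescence.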
* = called active by the depositor; ? = inconclusive; · = not tested or not shown; ! = not confirmed by another sample; [ ] = dose if it differs, or a comment. Shown are actives, neighbours in structure and some others; about 9.5% of the full set was active somewhere. Unless noted, the call rests on the fitted dose curve. Potency means the concentration at half of the fitted maximal effect.

SMILES	SARS PLpro yeast	Pf growth 48h	NS1 inh	Pf growth 96h	RE007 growth inh
S=c1[nH]nc(-c2ccco2)n1/N=C/C(Cl)=C/c1ccccc1	-1.8%	5.22µM*	-3.8%	64.9%	-9.0%
COCCCNC1=C(C#N)C(=O)NC2(CCCC2)S1	·	·	·	·	-6.9%
Clc1ccc(-c2nnc3n2-c2ccccc2SC3)cc1	-1.4%	33.4%	0.9%	14.7%	0.0%
Cc1ccc(-n2c3c(cc(C(=O)NCCCN4CCOCC4)c2=O)C(=O)CC(C)(C)C3)cc1	-9.6%	2.3%	14.7%	0.828µM*	-0.7%
COc1ccc(C2CC(C(F)(F)F)n3nc(C(=O)NCc4c(C)nn(C)c4C)c(Cl)c3N2)cc1 (configuration not stated)	-4.4%	?	-10.9%	-2.3%	-4.6%
CC(C)(C)c1ccc(C(=O)NCc2ccccc2)cc1	0.2%	142.1%	-0.4%	9.28µM*	-1.9%
O=C(NC(=S)NCc1ccccc1)c1ccccc1	-1.1%	-2.0%	6.2%	46.6%	-27.2%
CCNC(=S)N(Cc1ccc2c(c1)OCO2)C1CC(=O)N(c2ccc(F)cc2)C1=O (configuration not stated)	-3.0%	9.28µM*	9.6%	?	4.0%
CCn1c(=O)cc(SCC(=O)Nc2ccc3c(c2)OCO3)c2ccccc21	-1.2%	23.5%	-23.5%	9.1%	5.6%
COc1ccc2cc3cc(C(=O)NCCN4CCN(Cc5ccccc5)CC4)oc3nc2c1	-1.2%	?	-13.9%	11.3%	6.5%
COCCn1c(N)c(N(Cc2ccccc2)C(=O)c2ccc(-c3ccc(Cl)cc3)o2)c(=O)[nH]c1=O	·	?	·	-14.2%	-5.2%
CCN1CCN(c2ccc(S(=O)(=O)N3CCCCC3)cc2NC(=O)Cc2ccc(OC)cc2)CC1	3.3%	9.28µM*	-24.0%	5.86µM*	9.7%
COc1ccc(-c2c(C)oc3c(CN4CCN(C)CC4)c(O)ccc3c2=O)cc1	-1.1%	-5.3%	-2.4%	?	-0.8%
COCCN(C(=O)CSc1nc2ccccc2c(=O)n1CC(C)C)c1c(N)n(Cc2ccccc2)c(=O)[nH]c1=O	-1.2%	10.4µM*	·	-51.0%	11.5%
COc1ccccc1CNC(=O)c1cccc(S(=O)(=O)N2CCN(c3ccc(F)cc3)CC2)c1	-12.2%	10.4µM*	·	?	-8.8%
CCOc1ccc(Br)cc1S(=O)(=O)NCc1ccncc1	-2.9%	-0.6%	-5.9%	13.1µM*	3.6%
COc1ccccc1NC(=O)c1ccc(NC(=O)CN2CCN(C(=O)c3ccco3)CC2)cc1	3.0%	-23.8%	·	?	-4.4%
NC(=O)c1nsc(C(=O)N(CCc2ccccc2)C(C(=O)NC2CCCC2)c2ccco2)c1N (configuration not stated)	?	?	2.5%	10.4µM*	-17.1%
O=C1c2ccccc2C2N1CCCN2C(=O)c1sc2ccccc2c1Cl (configuration not stated)	·	·	·	·	17.6%
CC(=O)c1ccc(OCC(O)CN2CCN(Cc3ccc4c(c3)OCO4)CC2)cc1 (configuration not stated)	5.1%	-3.1%	-1.4%	4.15µM*!	1.7%
Cc1ccc(C2c3c(oc4cc(C)c(C)cc4c3=O)C(=O)N2CCCN2CCOCC2)cc1 (configuration not stated)	-4.4%	5.22µM*	-19.3%	?	-3.9%
Cn1c(C(=O)OCC(=O)NCc2ccc(F)cc2)cc2occc21	0.7%	2.2%	·	25.1%	22.3%
COc1ccc2cc3cc(C(=O)NCCCN4CCOCC4)oc3nc2c1	2.3%	?	-8.2%	1.17µM*	?
CC(=O)Nc1ccc(S(=O)(=O)NCC(=O)Nc2ccc3c(c2)OCO3)cc1	5.8%	·	·	·	-2.7%
CC(=O)OC1CCC2(C)C(CCC3C2CC(=O)C2(C)C3CC(C3CCCC3=O)C2C(C)=O)C1 (configuration not stated)	·	·	·	·	3.0%
SMILES	SARS PLpro yeast	Pf growth 48h	NS1 inh	Pf growth 96h	RE007 growth inh
Cc1ccc(S(=O)(=O)Nc2cc(=O)[nH]c(SCC(=O)Nc3cccc(C)c3)n2)cc1	-4.3%	1.85µM*	-1.4%	-0.5%	0.4%
Cc1cccc(Nc2nc(-c3ccc(F)cc3)cs2)n1	1.9%	152.7%	-11.6%	11.7µM*	7.9%
O=C(Nc1cccc(C(F)(F)F)c1)Nc1ccc2nc([C@@H]3O[C@H](CO)[C@@H](O)[C@H](O)[C@H]3O)[nH]c2c1	·	·	·	·	-19.0%[18.4 µM]
CCOC(=O)[C@]12CCC=C1N(Cc1ccccc1)C(=O)[C@H](CC(=O)NCc1cccc(C(F)(F)F)c1)C2	·	·	·	·	1.1%
C=CCNC(=O)C1CC2Cn3c(nc4ccccc43)C2N1C (configuration not stated)	0.9%	-1.6%	2.2%	16.9%	0.1%
CN1CCN(C(=O)c2ccccc2NC(=O)c2cccc(Cl)c2)CC1	1.5%	6.9%	14.4%	1.6%	10.6%
COc1ccc2c3c(cccc13)N(C)N=C2C	5.9%	10.4µM*	-1.2%	0.0%	-22.6%
Cn1c(SCC(=O)NCCc2ccccc2)nnc1C1CCCCC1	-1.1%	1.0%	17.8%	43.6%	3.4%
CCOC(=O)c1oc2nc(CC(C)C)c3c(c2c1N)CCCC3	-1.8%	?	4.8%	?	2.7%
CCn1cc(C(=O)O)c(=O)c2cc(F)c(N3CCN(C(=S)NC(=O)c4ccc(F)c(F)c4)CC3)cc21	-0.9%	6.57µM*	3.6%	1.5%	4.1%
CN(C)S(=O)(=O)c1ccc(Cl)c(NC(=O)CSc2nc3ccccc3c(=O)n2CCCN2CCOCC2)c1	12.2%	?	3.9%	10.4µM*	-6.4%
CC(C)c1ccc(/C=C2\C=C(c3ccc4ccccc4c3)OC2=O)cc1	·	·	-11.1%	·	·
Cc1cc(OCC(=O)N[C@@H](Cc2ccccc2)C(=O)O)c2c3c(c(=O)oc2c1)CCC3	4.7%	-9.3%	?	57.6%	-19.4%
Cc1ccc(C)n1-c1c(C(=O)NN)cnn1-c1ccccc1	1.9%	10.4µM*	·	?	-0.3%
Cc1cc(NC(=O)c2ccc(C#N)cc2)on1	-1.1%	-2.3%	1.1%	4.4%	12.0%
O=C(NCc1ccc2c3c(cccc13)C(=O)N2)c1cccs1	0.4%	17.0%	-4.5%	10.0%	-11.8%
CCOC(=O)c1cnc2c(OC)cccc2c1Nc1ccc2c(c1)OCCO2	0.1%	2.33µM*	-4.2%	?	-5.3%
c1ccc2c(c1)ncn2-c1ncnc2sc3c(c12)CCCC3	2.9%	18.7%	-42.4%	-0.8%	11.7%
O=C(CCc1nc(-c2ccccc2)no1)NCc1ccccc1CN1CCOCC1	-1.6%	19.3%	·	?	-0.4%
O=C(COC(=O)c1ccc(O)cc1)Nc1ncc(Cl)cc1Cl	1.5%	10.8%	8.3%	-0.3%	2.5%

Screening results deposited in PubChem by National Center for Advancing Translational Sciences (NCATS).
